Source: PubChem (National Center for Advancing Translational Sciences (NCATS))
Compounds with a hit are over-represented: about 21% of the library has one in this group of screens.
HCV inhibitor: HCV inhibition; Huh7.5.1 HCVcc-Cre infection, luciferase reporter, 44 h; Potency, µM (highest dose often 41.8 µM), without a hit: at the top dose activity change, negative = inhibition, hits mostly inhibitors; 3.4% of 340,000 active; also: potency is read from the fitted curve at half-maximal effect; % is scaled to controls: 0 for no effect and ±100 for the full control effect
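After 44 h co-culture of compound, cells and HCVcc-Cre (~0.5 moi), substrate is added for 15 min at room temperature and luciferase measured over 15 sec. Cells were seeded at 1,000/well and pre-cultured 4 h.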
Pf growth 96h: inhibits malaria parasite growth, 96 h | P. falciparum luciferase reporter growth, 96 h | Potency, µM (titrated, usually from 28.7 µM), for the others: top-dose activity change, negative = inhibition, hits mostly inhibitors | 6.9% of 320,000 active; also: potency is read from the fitted curve at half-maximal effect; % is scaled to controls: 0 for no effect and ±100 for the full control effect
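Delayed-death screen, second-generation endpoint: infected erythrocytes, 2% hematocrit, 0.05% parasitemia final; 96 hours at 37 C, 5% CO2; luciferase detection reagent; luminescence decrease equals reduced growth.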
Cycloheximide cs: affects cycloheximide protein synthesis inhibition readout, counter-screen; cell reporter, cycloheximide protein synthesis inhibition counterscreen; max response, %; 12% of 300,000 active; AID 2314; in the data active = max response mostly above about 13%, no sharp cut-off; inactive = mostly below about 14%; also: read at 38.3 µM for the half of the compounds with a filed dose; 0% is about no effect
Pf growth 48h: P. falciparum growth inhibition at 48 hours (one generation) | P. falciparum luciferase growth in erythrocytes, 48 h | Potency, µM (series often up to 28.7 µM), inactives show top-dose activity change, negative = inhibition, hits mostly inhibitors | 5.9% of 310,000 active | AID 504832; also: potency is read from the fitted curve at half-maximal effect; % is scaled to controls: 0 for no effect and ±100 for the full control effect
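Cell-based growth assay: transgenic P. falciparum expressing firefly luciferase, cultured in red cells within RPMI 1640 containing 0.5% w/v Albumax, 24 mM bicarbonate and gentamycin. A drop in luciferase activity indicates inhibition.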
Shiga toxin inh: blocks Shiga toxin action in Vero cells; Vero cells, Shiga toxin protein synthesis inhibition reporter; inhibition, % at 38.7 µM; 9.2% of 290,000 active; AID 2315; in the data active = inhibition mostly above about 28%, no sharp cut-off; inactive = mostly below about 43%; also: 0% is about no effect
HCMV inh: inhibitors of human cytomegalovirus; HFF cells, HCMV-luciferase reporter, 72 h; active compounds read low; 4.5% of 410,000 active; activity change, negative = inhibition, % at 57.5 µM; AID 1259415; in the data active = activity change below about -60%; inconclusive = no clear call, values can overlap the other calls; inactive = above about -39%; also: % is scaled to controls: 0 for no effect and ±100 for the full control effect
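HFF cells seeded 16 h at 37C, treated with compounds, infected with luciferase-reporter HCMV at MOI 1 PFU/cell; luciferase read at 72 h post infection, normalized to buffer-only and Salinomycin controls.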
* marks the source's active call; other numbers are inactive results; i = inactive; ? = inconclusive; / = not tested or not shown; [ ] = remark or other dose. Unless noted, calls follow the shape of the dose curve; as a rule, active = well fitted inhibition curve with a large enough effect; inconclusive = small, poorly fitted or top-dose-only effect, or another doubt; inactive = no such curve, though single readings can be large or run the other way.

SMILES	HCV inhibitor	Pf growth 96h	Cycloheximide cs	Pf growth 48h	Shiga toxin inh	HCMV inh
COC(=O)CC1Oc2ccc(C)cc2NC1=O (centres undefined)	16%	9.3µM*	7	/	17	-4
CC(=O)c1cccc(NC(=O)c2csc(-n3nc(C)cc3C(F)(F)F)n2)c1	-14%	?	-5	?	-14	7
CCOC(=O)C1CCCN(C(=O)c2cccc(S(=O)(=O)N3CCCC3)c2)C1 (centres undefined)	-4%	?	/	?	/	0
Cc1cccc2cc(-c3nc(-c4cccs4)no3)c(=O)oc12	/	/	/	/	/	-21
CCOC(=O)N1CCC(N2C(=O)c3ccccc3C2Nc2ccccc2C)CC1 (centres undefined)	?	-16%	-3	?	3	-34
O=C(Cn1ncc2c([nH]c3ccccc32)c1=O)NCCCN1CCN(c2ccc(F)cc2)CC1	/	/	/	/	/	-11
CCOc1ccc(N(CC)C(=O)c2nn(-c3ccc(OC)cc3)c(=O)c3c2c2ccccc2n3C)cc1	?	?	6	1.5µM*	13	-9
COc1ccc(-c2cc(=O)oc3cc(OCc4nn[nH]n4)ccc23)cc1	3%	4.7µM*	-1	37%	-2	-14
CCCn1c(NC(=O)c2ccc(C)cc2)nc2ccccc21	?	?	17*	?	42*	222
C=C(C)[C@@H]1CC=C(CN2CCN(Cc3ccccc3)CC2)CC1	-12%	?	-5	?	-8	0
CC(C)(O)[C@@H]1CC(=O)[C@]2(C)[C@H](CC[C@@]3(C)[C@H](c4ccoc4)OC(=O)[C@H]4O[C@]432)[C@@]1(C)/C=C\C(=O)O	4%	40%	/	46%	/	-12
COC(=O)c1ccc2c(c1)N(C)CCS2	-1%	?	-1	-6%	8	38
CCOC(=O)c1sc2nc(C)nc(N3CCCCC3C)c2c1C (centres undefined)	-29%	-18%	-4	?	16	-73*
O=C(COc1cccc2c1CCN(Cc1ccccc1F)C2=O)N1CCOCC1	/	-41%[1.15 µM]	-3	1%	14	/
COc1ccc(CC(=O)N2CCc3cc(OC)c(OC)cc3C2)cc1	-13%	-2%	2	6%	2	-5
CCn1ncc(Br)c1C(=O)Nc1ccc(-c2ccno2)cc1	6%	?	9.8*	-10%	7	-14
O=C(Nc1ccccc1NC(=O)NC1CCCCC1)NC1CCCCC1	13µM*	/	27*	32%	35	-106*
Cc1ccc2nsnc2c1S(=O)(=O)N1CCN(C)CC1	4%	20%	9	19%	-4	5
Cn1ccsc1=NC(=O)c1ccc(S(=O)(=O)C(F)F)cc1	12%	15%	26*	69%	69*	9
CC(C)Nc1ncnc2c1ncn2[C@H]1CN(Cc2cccnc2)C[C@@H](CO)O1	/	/	/	/	/	2
O=C(COc1ccc2ccccc2c1Br)Nc1cccnc1	?	-11%	37*	58%	138*	-16
CCOc1ccc(NC(=O)CSc2nc3c(oc4ccccc43)c(=O)n2CCOC)cc1	/	/	/	/	/	-5
CCNc1nc(NC(C)C)nc(Oc2ccc(OCCOc3ccc(C)cc3)nn2)n1	-30%	12µM*	-2	?	13	198
CC1CCCCC1NC(=O)C1CCC(CNS(=O)(=O)c2ccccc2)CC1 (centres undefined)	3%	?	-2	-22%	-5	-20
CCc1ccccc1NC(=O)Nc1ccc2c(c1)N(CC)C(=O)c1ccccc1S2	/	/	/	/	/	-84*
SMILES	HCV inhibitor	Pf growth 96h	Cycloheximide cs	Pf growth 48h	Shiga toxin inh	HCMV inh
CCC(C)[C@H](NC(=O)NCCCOC(C)C)C(=O)OC (some centres undefined)	6%	12µM*	-1	-25%	1	22
CCOc1ccc(-n2ccnc2SCC(=O)Nc2cc(C)on2)cc1	-20%	51%	5	-25%	-7	-4
CCOc1ccc2oc(C(=O)OCC(=O)N3CC(C)OC(C)C3)c(C)c2c1 (centres undefined)	?	?	/	-14%	/	9
COc1cccc(-c2ncc3ccccc3c2COC(=O)c2ccc(Br)cc2)c1	4%	?	/	?	/	3
COc1cc(CN2CC(=O)N(c3ccc(C)c(Cl)c3)C2=S)cc(OC)c1OC	-14%	-1%	2	2.1µM*	-1	-32
CCN(Cc1ccccc1)c1ccc(/C=N/N2CCOCC2)cc1	4%	59%	36*	32%	28*	7
C(=N\N=C\c1ccccc1)/c1ccccc1	6%	-24%	55*	i	132*	-5
